# From PubChem BioAssay
# APEX1 inh: APE1 (human) endonuclease inhibition. recombinant APE1, TAMRA/BHQ-2 abasic DNA cleavage fluorescence. AID 2517. P27695. Potency, µM (top dose mostly 65.8 µM), inactives show at the highest dose activity change, negative = inhibition, actives largely listed as inhibitors. 350,000 compounds, 0.35% hits;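 note: plate controls were vehicle for no effect and reference inhibitor for full effect; nearly all actives have a fitted effect of over 55% in size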
# Target sequence (P27695 whole entry, looked up): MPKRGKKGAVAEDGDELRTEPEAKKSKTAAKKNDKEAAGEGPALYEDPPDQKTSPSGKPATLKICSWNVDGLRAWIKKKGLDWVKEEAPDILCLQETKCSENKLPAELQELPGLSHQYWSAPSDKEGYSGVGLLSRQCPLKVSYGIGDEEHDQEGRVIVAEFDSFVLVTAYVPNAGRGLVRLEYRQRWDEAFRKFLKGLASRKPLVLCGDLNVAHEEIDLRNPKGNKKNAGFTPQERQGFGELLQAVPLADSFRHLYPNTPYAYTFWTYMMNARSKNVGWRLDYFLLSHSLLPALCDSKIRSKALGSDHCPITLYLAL
#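 APE1 at 0.75 nM preincubated 15 min at room temperature with compound. Reaction then started with 50 nM double-stranded THF-abasic substrate labelled with TAMRA/BHQ-2, and 525/598 nm fluorescence read kinetically. Activity taken as third-minus-first read difference, normalized to DMSO and NSC13755 controls.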
# GLS inh: inhibitors of human glutaminase (GLS); Potency, µM (doses to about 45.5 µM), for inactives: at the highest dose activity change, negative = inhibition, actives largely listed as inhibitors; O94925; GLS enzymatic activity, qHTS titration; AID 624170; 410,000 compounds, 0.21% hits; note: % is set by controls: 0 for no effect and ±100 for the full control effect
#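 hKGA in 45 mM KH2PO4 (pH 8.2), 0.02% Tween-20 with compound, then 1mM L-Glutamine (stock as added) plus glutamate oxidase/HRP/Amplex red coupling mix. Fluorescence read initially and after 30 min at RT; signal change reflects glutamate formation.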
# POLK inh: blocks human DNA polymerase kappa activity; Potency, µM (series often up to 107 µM), inactives show at the top dose activity, negative = inhibition, most hits filed as inhibitors; 400,000 compounds, 0.53% hits; purified Pol kappa, fluorescent DNA synthesis assay, 10 min; note: % is set by controls: 0 for no effect and ±100 for the full control effect
#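 Inhibition of 10 nM Pol kappa is measured by a fluorescent read-out at 0 and 10 min following addition of 50 nM substrate (final), with a 15-min room-temperature compound preincubation.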
# Pol beta inh: inhibitors of human DNA polymerase beta; 340,000 compounds, 1.3% hits; Potency, µM (highest dose often 114 µM), for inactives: top-dose activity change, negative = inhibition, actives largely listed as inhibitors; AID 485314; Pol beta primer extension/strand displacement, fluorescence kinetic; note: % is set by controls: 0 for no effect and ±100 for the full control effect
#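 Kinetic readout of DNA synthesis with strand displacement by Pol beta. Compound and 10 nM enzyme sit 15 min at room temperature; 50 nM substrate starts the reaction, read immediately and at 10 min.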
# Pol eta inh: DNA polymerase eta (human) inhibition | recombinant Pol eta, fluorescent DNA replication assay | Potency, µM (series often up to 114 µM), without a hit: at the top dose activity change, negative = inhibition, usual class: inhibitors | 390,000 compounds, 1.2% hits | AID 588591; note: % is set by controls: 0 for no effect and ±100 for the full control effect
#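 Pol eta (10 nM) was preincubated with compounds for 15 min at room temperature, after which fluorescent replication substrate (50 nM final) was added to start the reaction. Fluorescence was read kinetically at 0 and 10 min.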
# POLI inh: inhibitors of human DNA polymerase iota; Q9UNA4; Pol iota fluorescent replication assay, 10 min; Potency, µM (titrated, usually from 115 µM), for the others: at the highest dose activity, negative = inhibition, usual class: inhibitors; 390,000 compounds, 1% hits
#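 Fluorescent replication assay read twice, at 0 min and 10 min after adding 50 nM (final) substrate. Enzyme (10 nM) and compounds were first incubated 15 min at room temperature; enzyme-free buffer wells were negative controls.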
# Active calls of the source: *; ? = inconclusive; . = no result given; [ ] = remark or other dose. Most compounds without a hit are left out; they make up all but 2.4% or so of the library. Calls come from the whole dose curve; as a rule, active = well fitted curve in the direction sought with a large enough effect; inconclusive = small, poorly fitted or top-dose-only effect, or another doubt; inactive = no such curve, though single readings can be large; an effect the other way counts as inactive or inconclusive. Potency is the fitted concentration of half-maximal effect.
SMILES,APEX1 inh,GLS inh,POLK inh,Pol beta inh,Pol eta inh,POLI inh
CCCOc1ccc(/C=N/NC(=O)c2c(-c3ccccc3)noc2C)cc1OC,-4%,.,.,-2%,.,.
O=C(NCC(=O)N1CCN(c2ccccc2O)CC1)c1ccc2c(c1)OCO2,17%,19%,-12%,?,?,50µM*
CCCC(NC(=O)Cc1c(C)c2cc3c(C)c(C)oc3c(C)c2oc1=O)C(=O)N[C@@H](Cc1ccccc1)C(=O)O (stereo partly specified),21µM*,1%,?,28µM*,?,?
CCOC(=O)c1[nH]c2ccc(OCC)cc2c1NC(=O)CN1CCC2(CC1)OCCO2,-8%,25%,-17%,0%,-6%,3%
Cc1ccc(N2C(=O)NC(NC(=O)C(C)(C)C)(C(F)(F)F)C2=O)cc1 (stereo unspecified),0%,1%,-10%,9%[57.1 µM],-21%,188%
O=C(CCCC(=O)NN=Cc1cccc(O)c1)NN=Cc1cccc(O)c1,.,19%,-29%,.,-8%,-1%
CC1=NOC(=O)/C1=C/c1ccc(-c2ccc(Cl)cc2)o1,-2%,.,.,?,.,.
C[n+]1cc2c3c(ccc2c2ccc4cc5c(cc4c21)OCO5)OCO3,1%,3.2µM*,-11%[60.1 µM],7.9µM*,?,28µM*
COc1ccc(-c2cc(C#N)nc(NN)n2)cc1,8%,18µM*,-15%,5%,-9%,121%
COc1ccc(NC(=S)NC(NC(=O)CCl)C(Cl)(Cl)Cl)c([N+](=O)[O-])c1 (stereo unspecified),-3%,-2%,-15%,-7%,50µM*,?
Oc1c(Br)cc(Br)cc1/C=N/n1c(-c2ccccc2)n[nH]c1=S,-4%,11%,-25%,-3%,-12%,-16%
O=C(CSc1nc(Nc2ccc(F)cc2)c2ccccc2n1)c1ccc(F)cc1,.,7%,-2%[60.1 µM],4%,-23%,22%
COc1ccc(/C=C2\CCn3c2nc2cc(C(=O)O)ccc2c3=O)cc1O,6%,6.3µM*,-35%,25µM*,18µM*,?
COc1ccc(Cn2c(SCC(=O)NCc3ccco3)nc3ccsc3c2=O)cc1,1%,-11%,-21%,?,8%,?
CC(=O)/C=C/c1ccccc1Oc1c(F)c(F)nc(F)c1F,-7%,2%,-7%[60.1 µM],55%,-9%,?
Cc1cc(C)c(NC(=O)CN)c(C)c1,1%,0.89µM*,-4%,1%,-7%,-22%
O=S(=O)(Cc1noc(-c2ccc(Cl)cc2)n1)Cc1ccco1,-2%,-1%,?,14µM*,-2%,50µM*
Cc1ccc(C)c(N2CCN(c3nc4ccccc4c(=O)n3-c3ccc(Cl)cc3)CC2)c1,.,7%,-2%,2%,-14%,12%
COc1ccc(/C=N/NC(=O)c2cc3cc(OC)c(OC)cc3[nH]2)cc1,-29%,8%,-76%,6.3µM*,?,-22%
O=C(c1c[nH]c2ccc(F)cc2c1=O)N1CCCCCC1,4%,5%,9%,2%,12%,48%
Cc1cccc2c1-c1sc(C(=O)NCc3ccccc3Cl)cc1CO2,.,0%,-3%,16%,-12%,11%
O=C(Nc1nc2ccccc2[nH]1)c1ccc(F)cc1,-4%,-13%,0%,4%,-7%,-5%[58.9 µM]
O=C1C=C(Nc2ccccc2)c2ccccc2C1=O,-3%,4%,2%,-2%,?,22µM*
C#CCNC(=O)C1=C[C@H](c2ccc3c(c2)OCO3)C[C@H](OCCCCO)O1,.,-3%,-30%,.,50µM*,35µM*
